# Experimental data from PubChem BioAssay.
# Several values for one entry are separate records, joined by “and”; a condition that tells them apart may be missing. Identical values can stand only once. Activity calls are given as the source filed them.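 How the source made its calls, unless noted: active means compounds whose cell count with miR-34 switched on is under 0.7 times the count with it off; inactive means the rest.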
# How the values were obtained:
# [1] = compounds altering viability of human ES cells (AID 493140; call rule not given here;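 further: cells exposed to compounds for four days before counting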); conditions: human embryonic stem cell survival screen; stronger effect = higher value
# [2] = P. berghei load reduction in hepatocytes – cell-based, HepG2, luciferase luminescence, HepG2 viability, primary screen (AID 624349; in the data active means parasite load remaining mostly below about 12%, no sharp cut-off; inactive means mostly above about 10%;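 further: 100% = mean of DMSO negative control wells on the same plate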); conditions: P. berghei liver stage in HepG2, luciferase luminescence, concentration not given here; parasite load remaining: stronger effect = lower value; viability: measured here: HepG2 viability without parasites
# [3] = Wnt pathway potentiators raising nuclear beta-catenin – imaging, WNT3A-conditioned medium, mouse C2C12, NPC library, primary screen (AID 1117326; in the data active means nuclear beta-catenin stimulation mostly above about 4.2%, no sharp cut-off; inactive means mostly below about 10%); conditions: stronger effect = higher value
# [4] = stimulators of insulin release from INS-1E, primary screen, cell-based, 5 mM glucose, NPC library (AID 1117329;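 active means compound raises insulin release from rat beta cells at 5 mM glucose, no numeric limit stated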); conditions: rat INS-1E insulin secretion, at 10 µM, stronger effect = higher value
# [5] = growth inhibition of GSK3B-pretreated HCT116 cells – cell-based, CellTiter-Glo, 0.2 to 20 µM (AID 1117336;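 active means compounds lowering colon cancer cell viability after pretreatment blocking the GSK3B kinase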); conditions: HCT116 viability after GSK3B inhibitor, at 20 µM, stronger effect = higher value
# [6] = inhibition of endothelial tube formation, primary screen, imaging, VEGF stimulated, CD31 staining, tube area, NPC library (AID 1117340;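 active means compound that reduces growth-factor-driven endothelial tube area in a mixed cell culture, no cutoff stated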); conditions: VEGF-stimulated ADSC/ECFC co-culture, at 10 µM, stronger effect = higher value
# [7] = GLP1 release stimulators, primary, NCI-H716, NPC library (AID 1117341;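 active means compound raises GLP1 secretion from the human gut endocrine cells, with no numeric limit stated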); conditions: NCI-H716 cells, at 10 µM, stronger effect = higher value
# [8] = HCT116 colon cancer cell growth inhibition, primary screen, CellTiter-Glo luminescence, NPC library (AID 1117342;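 active means compounds that lower survival of HCT116 colon cancer cells in the luminescence readout, no numeric limit stated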); conditions: at 20 µM (top of the series)
# [9] = reduced SW480 viability measured with CellTiter-Glo, NPC library, primary (AID 1117343;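 active means compounds that lower viability of the colon cancer cells in the luminescence readout, with no numeric limit stated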); conditions: CellTiter-Glo luminescence; at 20 µM (top of the series) unless noted
# [10] = NPC library primary testing for decreased DLD-1 cell viability via CellTiter-Glo (AID 1117346;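 active means compounds that lower survival of DLD-1 colon cancer cells in the luminescence readout, no cutoff given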); conditions: DLD-1 viability, CellTiter-Glo luminescence; at 20 µM (top of the series)
# [11] = EMT-state selective cytotoxicity in co-culture – imaging, PC-3E GFP, TEM4-18 mCherry, primary screen (AID 1345086;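 active means compounds killing one labelled cell type while sparing the other, by normalised counts and ratio limits, not self-fluorescent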;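 on all read-outs here: cells exposed to compound for 72 h before imaging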;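 on red/green cell ratio (normalised): normalised mesenchymal count divided by normalised epithelial count so high means epithelial killing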); conditions: PC-3E GFP / TEM4-18 mCherry co-culture, imaging cell counts, at 1 µM; for red/green cell ratio (normalised): actives lie on both sides, counts scaled to control wells, 1 = unselective
# [12] = viability loss with induced miR-34 in A549 – imaging, A549 dox-inducible miR-34, nuclei and caspase counts, primary screen (AID 1347080); conditions: A549 miR-34 inducible, Hoechst nuclei count, 48 h
# [13] = MELAS cybrid and Rieske KO viability enhancers – cell-based, MELAS cybrids, Rieske KO mouse fibroblasts, CellTiter-Glo, primary screen (AID 1508586;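 active means mean z-score across replicates of 1.96 or higher in either the MELAS or the Rieske mutant cell line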;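 further: z relative to plate mean and SD of compound and empty wells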); conditions: low glucose
# [14] = target: NAD(+) hydrolase SARM1 (Homo sapiens) (UniProt Q6SZW1); experiment: blocking NAD cleavage by SARM1 SAM-TIR – cell lysate, NAD-Glo luminescence (AID 1508614;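 active means compound whose remaining NAD level is above about 45 nM, limit read from the data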); conditions: SAM-TIR HEK293T lysate NADase, at 1 µM, stronger effect = higher value
# [15] = measured here: epithelial PC-3E GFP cell survival
# [16] = measured here: mesenchymal TEM4-18 mCherry cell survival
# [17] = stronger effect = lower value, cell number ratio, induced over uninduced
# [18] = measured here: relative caspase fold change +Dox/-Dox
# [19] = measured here: total cells with miR-34 induction, stronger effect = lower value
# [20] = measured here: total cells without miR-34 induction
# [21] = MELAS cybrid survival, CellTiter-Glo 48 h, stronger effect = higher value
# [22] = Rieske KO mouse fibroblast survival, CellTiter-Glo 72 h
# Sequence of NAD(+) hydrolase SARM1 (Homo sapiens) (Q6SZW1 whole entry, looked up): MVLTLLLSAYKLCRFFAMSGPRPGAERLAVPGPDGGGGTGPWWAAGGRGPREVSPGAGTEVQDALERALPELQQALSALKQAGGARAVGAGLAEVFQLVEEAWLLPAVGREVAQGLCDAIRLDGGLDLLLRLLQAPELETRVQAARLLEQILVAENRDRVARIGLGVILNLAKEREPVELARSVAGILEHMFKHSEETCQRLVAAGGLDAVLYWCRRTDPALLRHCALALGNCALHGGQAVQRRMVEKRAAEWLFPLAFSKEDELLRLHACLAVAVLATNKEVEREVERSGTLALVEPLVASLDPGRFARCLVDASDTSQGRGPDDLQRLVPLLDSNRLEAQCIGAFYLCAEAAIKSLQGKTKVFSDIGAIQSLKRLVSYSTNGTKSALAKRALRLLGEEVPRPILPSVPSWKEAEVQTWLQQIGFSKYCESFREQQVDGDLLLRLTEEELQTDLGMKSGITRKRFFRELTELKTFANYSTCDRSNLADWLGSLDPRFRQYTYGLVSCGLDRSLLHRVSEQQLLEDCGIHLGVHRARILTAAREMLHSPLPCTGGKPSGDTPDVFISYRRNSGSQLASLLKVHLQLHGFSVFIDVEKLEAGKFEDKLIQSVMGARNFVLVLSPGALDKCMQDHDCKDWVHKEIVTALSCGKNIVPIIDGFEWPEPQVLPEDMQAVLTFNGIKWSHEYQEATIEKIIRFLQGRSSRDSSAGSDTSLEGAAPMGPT
compound,measurement,setting,value
CCCCOc1cc(C(=O)OCCN(CC)CC)ccc1N,survival,[1],11.5 (inactive)
same,parasite load remaining,[2],22.4% (inactive) and 92.2% (inactive)
same,viability,[2],49.5% and 89.9%
same,nuclear beta-catenin stimulation,[3]; at 10 µM,1.9% (inactive)
same,nuclear beta-catenin stimulation,"[3]; stimulation, at 2 µM",3.9%
same,insulin secretion stimulation,[4],50.7% (active)
same,viability decrease,[5],45.5% (inactive)
same,tube area decrease,[6],14.2% (inactive)
same,GLP1 secretion stimulation,[7],7.1% (inactive)
same,inhibition of viability,[8],66% (active)
same,viability decrease (inhibition),[9],51.8% (active)
same,viability decrease (inhibition),[10],81.6% (active)
same,red/green cell ratio (normalised),[11],0.93 (inactive)
same,normalised cell number,[11]; [15],1.02
same,normalised cell number,[11]; [16],0.95
same,fold change,[12]; [17],0.886 (inactive) and 0.893 (inactive) and 0.93 (inactive)
same,fold change,[12]; [18],1.39 and 0.433 and 0.883
same,cell count,[12]; [19],8530 and 8120 and 7780
same,cell count,[12]; [20],9620 and 9090 and 8360
same,z-score,[13]; [21],0.206 (inactive) and -0.26 (inactive) and 0.345 (inactive)
same,z-score,[13]; [22],-0.405 and -0.149 and 0.0628
same,remaining NAD,[14],10 nM (inactive)
O=C(NCC(O)CO)c1c(I)c(C(=O)NCC(O)CO)c(I)c(N(CCO)C(=O)CO)c1I (stereo unspecified),survival,[1],5.33 (inactive)
same,parasite load remaining,[2],117% (inactive)
same,viability,[2],103%
same,nuclear beta-catenin stimulation,[3]; at 10 µM,0.6% (inactive)
same,nuclear beta-catenin stimulation,"[3]; stimulation, at 2 µM",1.1%
same,insulin secretion stimulation,[4],2.2% (inactive)
same,viability decrease,[5],-0.3% (inactive)
same,tube area decrease,[6],-24.3% (inactive)
same,GLP1 secretion stimulation,[7],-2.6% (inactive)
same,inhibition of viability,[8],50.9% (active)
same,viability decrease (inhibition),[9],15.5% (inactive)
same,viability decrease (inhibition),[10],27.9% (inactive)
same,red/green cell ratio (normalised),[11],0.86 (inactive)
same,normalised cell number,[11]; [15],1.25
same,normalised cell number,[11]; [16],1.07
same,fold change,[12]; [17],0.865 (inactive)
same,fold change,[12]; [18],1.27
same,cell count,[12]; [19],8520
same,cell count,[12]; [20],9850
same,z-score,[13]; [21],-0.49 (inactive)
same,z-score,[13]; [22],-1.02
same,remaining NAD,[14],10 nM (inactive)
CC(C)(C)C(=O)C(Oc1ccc(Cl)cc1)n1ccnc1 (stereo unspecified),parasite load remaining,[2],15% (inactive)
same,viability,[2],70%
same,nuclear beta-catenin stimulation,[3]; at 10 µM,2.6% (inactive)
same,nuclear beta-catenin stimulation,"[3]; stimulation, at 2 µM",1.9%
same,insulin secretion stimulation,[4],2.5% (inactive)
same,viability decrease,[5],6.3% (inactive)
same,tube area decrease,[6],11.3% (inactive)
same,GLP1 secretion stimulation,[7],7.4% (inactive)
same,inhibition of viability,[8],34.8% (inactive)
same,viability decrease (inhibition),[9],27.1% (inactive)
same,viability decrease (inhibition),[10],44.1% (inactive)
same,red/green cell ratio (normalised),[11],0.92 (inactive)
same,normalised cell number,[11]; [15],0.94
same,normalised cell number,[11]; [16],0.86
same,fold change,[12]; [17],0.911 (inactive) and 0.872 (inactive)
same,fold change,[12]; [18],1.11 and 1.1
same,cell count,[12]; [19],8350 and 8730
same,cell count,[12]; [20],9170 and 10000
same,z-score,[13]; [21],-0.118 (inactive) and 0.2 (inactive)
same,z-score,[13]; [22],-0.278 and -0.284
same,remaining NAD,[14],10 nM (inactive)
CCOc1ccc2nc(S(N)(=O)=O)sc2c1,parasite load remaining,[2],32.3% (inactive) and 52.3% (inactive)
same,viability,[2],171% and 98.2%
same,nuclear beta-catenin stimulation,[3]; at 10 µM,1.3% (inactive)
same,nuclear beta-catenin stimulation,"[3]; stimulation, at 2 µM",0.1%
same,insulin secretion stimulation,[4],-2.2% (inactive)
same,viability decrease,[5],16.7% (inactive)
same,tube area decrease,[6],20.8% (inactive)
same,GLP1 secretion stimulation,[7],2.1% (inactive)
same,inhibition of viability,[8],-30% (inactive)
same,viability decrease (inhibition),[9],85.7% (active)
same,viability decrease (inhibition),[10],7.15% (inactive)
same,red/green cell ratio (normalised),[11],0.96 (inactive)
same,normalised cell number,[11]; [15],0.89
same,normalised cell number,[11]; [16],0.86
same,fold change,[12]; [17],0.841 (inactive) and 0.925 (inactive)
same,fold change,[12]; [18],3.81 and 2.83
same,cell count,[12]; [19],10500 and 10700
same,cell count,[12]; [20],12500 and 11500
same,z-score,[13]; [21],-0.477 (inactive)
same,z-score,[13]; [22],0.458
same,remaining NAD,[14],10 nM (inactive)
